Calls of active or inactive are those of the source.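 The calls were made as follows: active = compounds whose dose response marks them as Clk4 kinase inhibitors with a measurable half-maximal potency; inactive = the rest.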
Each compound was assayed against Dual specificity protein kinase CLK4 (Homo sapiens) (UniProt Q9HAZ1) (assay: Kinase Inhibition Profile Study on Inhibitors of CDC-like Kinase 4). Settings: Reaction Biology radiometric kinase assay, 10 uM ATP.
Source text: NIH Molecular Libraries Probe Production Centers Network [MLPCN] NIH Chemical Genomics Center [NCGC] MLSCN Grant: 1R03MH084827-01 Assay Submitter (PI): Tom Misteli NCGC Assay Overview: Alternative splicing of pre-mRNAs plays a major role in the regulation of eukaryotic gene expression. Alternative splicing is now thought to be one of the primary reasons for the complexity of higher organisms leading to an average of three protein isoforms per gene. Aberrant splicing can lead to a number of diseases and is known to play a role in rare genetic diseases such as progeria syndrome. Hutchinson-Gilford Progeria Syndrome (HGPS) is a pediatric premature aging disease caused by a spontaneous mutation in the lamin A/C (LMNA) gene due to a single point mutation in the lamin A gene effecting 1 in 4 million people. To identify both specific splicing modulators of the lamin A gene as well as general splicing modulators, a cell-based HTS assay was developed using a minigene reporter system (AIDs, 1459 & 1487). […] The Clk family is part of the CMGC group of protein kinases which includes Dyrks and are essential kinases found in all eukaryotes. Clks have been implicated to play a role in the regulation of alternative splicing; while Dyrks, in particular over expression of Dyrk1A, has been linked to diseases as Down syndrome and Alzheimer disease. This AID summarizes the characterization of lead Clk4 inhibitors in a panel of these related kinases: Clk1, 2 & 3, DYRK1/DYRK1A, and DYRK1B. Potency against Clk4 was also confirmed in the panel.
All kinase reactions were performed using 10 uM ATP in the assay. 100% activity was taken from kinase reactions with DMSO alone (the vehicle used for compound stock solutions).

Sequence of Dual specificity protein kinase CLK4 (Homo sapiens) (Q9HAZ1 whole entry, looked up, canonical isoform): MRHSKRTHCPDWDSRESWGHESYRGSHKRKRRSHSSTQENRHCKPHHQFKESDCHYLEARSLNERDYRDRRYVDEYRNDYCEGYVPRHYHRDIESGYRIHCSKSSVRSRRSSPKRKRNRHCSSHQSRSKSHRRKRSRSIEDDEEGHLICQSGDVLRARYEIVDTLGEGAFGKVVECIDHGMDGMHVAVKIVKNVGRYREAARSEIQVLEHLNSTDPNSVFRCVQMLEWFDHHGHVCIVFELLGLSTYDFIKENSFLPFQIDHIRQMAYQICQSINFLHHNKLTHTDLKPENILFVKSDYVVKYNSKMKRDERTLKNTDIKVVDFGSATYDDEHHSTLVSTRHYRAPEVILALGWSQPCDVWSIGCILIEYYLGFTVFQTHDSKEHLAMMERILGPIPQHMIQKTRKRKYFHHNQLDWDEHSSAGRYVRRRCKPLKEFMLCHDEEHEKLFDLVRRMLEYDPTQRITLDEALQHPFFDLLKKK

Potency, active:
Cc1occc1-c1ccc2ncnc(NCCc3cnc[nH]3)c2c1 740 nM, CCOC(=O)c1ccc(-c2ccc3ncnc(NCc4ncc[nH]4)c3c2)o1 790 nM, OCc1ccc(-c2ccc3ncnc(NCCc4cnc[nH]4)c3c2)o1 1290 nM, c1nc(NCCc2cnc[nH]2)c2cc(-c3ccoc3)ccc2n1 840 nM, O=C(O)c1ccc(-c2ccc3ncnc(NCCc4cnc[nH]4)c3c2)o1 940 nM, Cc1nc(CNc2ncnc3ccc(-c4ccoc4)cc23)cs1 340 nM, c1nc(NCC2CCOC2)c2cc(-c3ccc4c(c3)OCO4)ccc2n1 (stereo unspecified) 29 nM, CN(Cc1ncc[nH]1)c1ncnc2ccc(-c3ccc4c(c3)OCO4)cc12 120 nM, c1csc(CNc2ncnc3ccc(-c4ccoc4)cc23)c1 249 nM, CCOC(=O)c1ccc(-c2ccc3ncnc(NCc4csc(C)n4)c3c2)o1 810 nM, Cc1nc(CNc2ncnc3ccc(-c4ccc5c(c4)OCO5)cc23)cs1 40 nM, c1coc(-c2ccc3ncnc(NCc4cccs4)c3c2)c1 1090 nM, CC(C)(C)CNc1ncnc2ccc(-c3ccc4c(c3)OCO4)cc12 70 nM, CCOC(=O)c1ccc(-c2ccc3ncnc(NCCc4cnc[nH]4)c3c2)o1 250 nM, Cc1ccc(CNc2ncnc3ccc(-c4ccoc4C)cc23)o1 490 nM, Cc1nc(CN(C)c2ncnc3ccc(-c4ccc5c(c4)OCO5)cc23)cs1 11 nM, CCOC(=O)c1ccc(-c2ccc3ncnc(NCc4ccc(C)o4)c3c2)o1 230 nM, COc1cccc(-c2ccc3ncnc(NCc4cccs4)c3c2)c1 1050 nM, c1nc(NCC2CCCC2)c2cc(-c3ccc4c(c3)OCO4)ccc2n1 90 nM, Cc1nc(CNc2ncnc3ccc(-c4ccoc4C)cc23)cs1 850 nM, c1csc(CNc2ncnc3ccc(-c4ccc5c(c4)OCO5)cc23)c1 39 nM
